Hits are enriched below; roughly 6% of the tested compounds scored in any of these assays.
D3 ag – agonists of human D3 dopamine receptor; P35462; D3R DiscoveRx beta-arrestin cells, luminescence, 90 min; max activation, %; hit rate 0.58% among 410,000; in the data active = max activation above about 30%; note: 0% is about no effect
Target sequence (P35462 whole entry, looked up): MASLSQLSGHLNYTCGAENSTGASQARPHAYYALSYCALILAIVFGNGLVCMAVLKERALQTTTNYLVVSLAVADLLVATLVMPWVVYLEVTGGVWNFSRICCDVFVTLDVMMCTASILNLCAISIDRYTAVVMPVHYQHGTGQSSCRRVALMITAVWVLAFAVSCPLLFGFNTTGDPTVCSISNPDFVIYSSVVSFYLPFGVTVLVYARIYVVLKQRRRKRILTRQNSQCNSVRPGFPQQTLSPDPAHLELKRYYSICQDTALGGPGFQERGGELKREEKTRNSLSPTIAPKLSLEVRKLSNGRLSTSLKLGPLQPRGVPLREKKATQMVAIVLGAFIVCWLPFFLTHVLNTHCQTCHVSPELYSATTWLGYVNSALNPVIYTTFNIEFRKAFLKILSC
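Agonist mode: compounds and dopamine controls were applied to plated cells for 90 min at 37 degrees C after an overnight attachment at 1500 cells/well. Luminescent read-out followed 30 - 60 minutes at room temperature with DiscoveRx detection reagent.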
D1 antag – blocks dopamine activation of the human D1 receptor | P21728 | HEK293 TREx D1 cells, calcium flux, dopamine EC80; active compounds read low | activity change, negative = inhibition, % at 10 µM | hit rate 3.2% among 360,000 | AID 504652; in the data active = activity change below about -30%; note: % is set by controls: 0 for no effect and ±100 for the full control effect
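Using tetracycline-induced force-coupled D1 Hek293 cells and a calcium dye, signals were followed for 180 s after compound, then for 180 s after EC80 dopamine, to detect inhibitors.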
D1 PAM – enhances dopamine response at the human D1 receptor; P21728; HEK293 TREx D1 cells, calcium flux, dopamine EC20 potentiation; potentiation, % at 10 µM; hit rate 0.036% among 360,000; in the data active = potentiation above about 30%; note: 0% is about no effect
D1 ag – agonists of human D1 dopamine receptor | P21728 | HEK293 T-REx D1 cells, calcium flux, agonist mode | activation, % at 2 µM | hit rate 1% among 360,000; in the data active = activation above about 30%; note: 0% is about no effect
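Inducible HEK293 T-REx D1 cells, force-coupled to calcium signalling, were plated at 4000 cells/well with tetracycline and held overnight at 30 C. After no-wash calcium dye loading, compound-evoked calcium rise over 180 s flagged agonists.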
D3 antag – blocks the human D3 dopamine receptor; D3R cells, DiscoveRx beta-arrestin luminescence, antagonist mode; active compounds read low; max response, negative = inhibition, %; hit rate 2.5% among 360,000; AID 652054; in the data active = max response below about -50%; inconclusive = no clear call, values can overlap the other calls; note: % is set by controls: 0 for no effect and ±100 for the full control effect
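Cells plated overnight at 1500 cells/well, then exposed to library compounds with dopamine controls for 90 minutes at 37 degrees C. DiscoveRx reagent added for 30–60 minutes at room temperature; luminescence read, quantitative HTS format.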
* = called active by the depositor; ? = inconclusive; / = not tested or not shown; ! = repeats disagree.

SMILES	D3 ag	D1 antag	D1 PAM	D1 ag	D3 antag
CCc1ccc(Nc2nc3ccccc3nc2NS(=O)(=O)c2ccccc2)cc1	-4	-49*	-5	17	/
CCCN(CCC)CC(O)Cn1cc(/C=C/C(=O)c2ccccc2)c2ccccc21 (stereo unspecified)	-6	-31*	-1	73*	-3
CCCCn1c(=O)c2oc3ccccc3c2n(Cc2ccc(C)cc2)c1=O	-22	-9	-2	1	/
CN1CCN(NC(=O)c2ccc(Cl)c(S(=O)(=O)Nc3ccc(Cl)cc3)c2)CC1	-2	-38*	-17	2	-25
CCOc1ccccc1OCCCOc1ccc(C)cc1Br	-1	5	3	3	46
Cc1ccc(S(=O)(=O)N2[C@@H](CO)CO[C@H]2CC(=O)c2cccs2)cc1	-13	/	/	/	-26
COc1ccc2ccccc2c1CN1CCN(C(=O)c2ccccc2)CC1	-16	15	-4	1	?
C=C[C@@](C)(O)CC[C@@H]1[C@@]2(C)CCCC(C)(C)[C@@H]2CC[C@@]1(C)O	8	-1	9	49*	-3
CCOC(=O)C1=C(SCC)c2cc3c(n2C1=O)CCCC3	-7	-4	-1	3	-57*
CC(/C=C1\SC(=S)N(NC(=O)c2ccc(C)cc2)C1=O)=C\c1ccccc1	-7	-2	-4	8	-52*
Cc1ccc(C=Nc2ccccc2C(N)=O)cc1	-16	-35*	-8	60*	5
COC(=O)c1ccc2nc(-c3ccc(Cl)cc3)c(Cc3ccsc3)n2c1	4	/	/	/	0
CCCS(=O)(=O)NC(=O)C1(C)CCN(C(=O)Cc2cccc3ccccc23)C1 (stereo unspecified)	-6	/	/	/	?
Fc1cccc(CN2CCc3nc(Nc4ccc5c(c4)OCCO5)ncc3C2)c1F	0	28	2	1	/
O=C(Nc1ccc(-c2csc(Nc3ccc(Cl)cc3)n2)cc1)c1cccc(C(F)(F)F)c1	30	0	-3	1	83
O=C(NCCCN1CCC(Cc2ccccc2)CC1)C1CCC(=O)N1C1CCCC1 (stereo unspecified)	-10	-7	-3	4	-118*
CCc1ccc(NC(=O)C(=O)NCCN2CCN(C(=O)c3ccc(OC)cc3)CC2)cc1	-1	/	/	/	-12
CC1CCCN(CCOc2ccc(Br)cc2)C1 (stereo unspecified)	-33	-14	-5	6	-99*
CN(/N=C/c1cc([N+](=O)[O-])ccc1O)c1ccccc1	-5	-12	-7	2	-20
COCCCN(C(=O)c1ccccc1F)c1nc(-c2ccc(OC)cc2)cs1	-7	-19	-13	6	9
Cc1csc(-c2ccc3cc(Cl)cc(Cl)c3n2)n1	7	/	/	/	19
Cc1ccc(-n2sc3cc(F)ccc3c2=O)c(C)c1	-2	/	/	/	-15
COc1ccc(CNC(=O)[C@@H](NC(=O)C2CCN(S(=O)(=O)c3ccc(C)cc3)CC2)C(C)C)cc1OC	-3	-33*	4	0	7
O=C(Nc1cc(S(=O)(=O)N2CCOCC2)ccc1O)c1ccc(NS(=O)(=O)c2ccc(Cl)s2)cc1	-3	-68*	-12	-1	-11
O=C(NCCO)C(=O)NCC(c1ccc2c(c1)OCO2)N1CCOCC1 (stereo unspecified)	-7	1	-2	3	/
SMILES	D3 ag	D1 antag	D1 PAM	D1 ag	D3 antag
O=C(Nc1cccc(-c2nc3ccccc3s2)c1)c1cc(-n2cnnc2)ccc1Cl	1	-6	-5	3	49
COc1cccc(-c2cc(CC3(O)CCN(CCCc4ccccc4)CC3)on2)c1	-3	4	-4	24	-96*
O=C(NCCCc1nc2ccccc2n1Cc1ccc(Cl)cc1)c1ccco1	-11	-31*	-2	81*	/
Cc1ccc(C(=O)c2oc3ccccc3c2NC(=O)Cc2ccccc2)cc1	4	5	0	23	/
COC[C@H](NS(=O)(=O)c1ccc(Br)cc1F)[C@@H](O)c1ccccc1	-1	/	/	/	20
CCc1cc2c(NCC3CCCO3)ncnc2s1 (stereo unspecified)	3	-3	-6	5	42
CCc1ccc(N2CCn3c2nc2c3c(=O)n(Cc3cccc(C)c3)c(=O)n2C)cc1	2	7	1	0	/
O[C@H]1CN(CC2CCCCC2)[C@@H](c2ccc(Cl)cc2)C[C@@H]1n1cc(C2CC2)nn1	1	/	/	/	13
CC1(C)CC2(CCO1)OC(=O)CC2C(=O)Nc1cccc2ccccc12 (stereo unspecified)	2	6	1	1	12
O=C(NCCc1ccccc1)c1[nH]c(C(F)(F)F)nc1-c1ccccc1	8	/	/	/	10
Cn1c(=O)n(C)c2cc(N3CCOCC3)c(NC(=O)c3ccccc3Br)cc21	-7	-43*	-2	-1	/
COC(=O)C1=C(C)N(Cc2ccccc2)C(=NCC(C)C)N[C@H]1c1ccccc1	8	2	-5	40*!	-3
CCCCCCCCCCCCCCCC(=O)OC(CC(=O)O)C[N+](C)(C)C (stereo unspecified)	-23	-34*	-7	75*	-26
CC1Cc2ccccc2N1C(=O)CN1CCN(Cc2ccccc2)CC1 (stereo unspecified)	-11	1	-9	0	-78*
Cc1[nH]nc2c1C1(CCOCC1)C(C#N)=C(N)O2	-25	3	4	0	25
CC1(C)Cc2c(C#N)c(N3CCN(C(=O)c4ccco4)CC3)nc(Cc3ccccc3)c2CO1	30*	6	-1	5	0
COc1cccc(NC(=O)c2oc3ccccc3c2NC(=O)c2ccc(OC(C)C)cc2)c1	-1	-16	-1	50*	/
Cc1cc(Cl)ccc1Oc1ncc(-c2ccc(Cl)cc2)cn1	-7	-66*	7	7	-17
Cc1cc(C)cc(NC(=O)CCC(=O)N2CCSc3ccccc32)c1	1	-58*!	-2	1	-14
COCCNC(=O)c1noc2c1CCc1cc(OC)ccc1-2	11	-12	-8	3	?
COCCNC(=O)c1cc2n(n1)CCCN(Cc1ccc(C)cc1)C2=O	-9	14	-1	0	/
CCC1Sc2ccc(S(=O)(=O)Nc3ccc(OC)cc3)cc2NC1=O (stereo unspecified)	1	-36*	-5	30*	-6
COC(=O)c1ccc2[nH]c(CO)c(-c3ccccc3)c2c1	-2	-9	-2	8	0
COC(=O)c1ccccc1COc1cccn2c(N(C)C(=O)CCC3CCCC3)c(C)nc12	0	/	/	/	23

Compound activity from PubChem.
